KLK7 zymogen act: proKLK7 (human) activation, primary screen; P49862; purified proKLK7, EDANS-DABCYL substrate fluorescence; 100% is mature enzyme control, 0% vehicle; activation, % at 7 µM; 370,000 compounds, 0.9% hits; AID 652039;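 active means activation above the mean of all tested compounds plus 3 SD, computed per campaign excluding outliers beyond control limits, cut at about 13% in these data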
PLCb3 inh: PLC-beta3 (human) inhibition, primary screen; Purified PLC-beta3, fluorogenic substrate, fluorescence; 370,000 compounds, 0.18% hits; AID 720704; inhibition, % at 12.2 µM; Q01970; in the data active means inhibition above about 11%
ADAM17 inh: inhibits human ADAM17. P78536. recombinant ADAM17, EDANS/DABCYL FRET peptide cleavage. inhibition, % at 6.95 µM. 370,000 compounds, 0.83% hits. AID 720648;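 active means inhibition above the mean of compounds lying between control limits plus 3 SD, set per campaign, cut at about 8.5% in these data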
PLCg1 inh: inhibitors of human phospholipase C gamma1; P19174; purified PLC-gamma1, fluorogenic substrate, fluorescence; 370,000 compounds, 0.84% hits; inhibition, % at 12.2 µM; in the data active means inhibition above about 9.5%
sPLA2-III inh: Blocks human group III sPLA2 activity; QFRET BODIPY PC-A2 liposome hydrolysis, fluorescence; Q9NZ20; inhibition, % at 12.2 µM; 370,000 compounds, 0.56% hits; AID 743126;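 active means inhibition above mean plus 3 SD of compounds lying within the high and low control bounds, cut at about 19% in these data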
ADAM10 inh: inhibits human ADAM10. O14672. recombinant ADAM10, EDANS/DABCYL FRET peptide cleavage, 3 h. inhibition, % at 7 µM. 370,000 compounds, 0.62% hits. AID 720582;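 active means inhibition above a per-campaign cutoff equal to the mean of compounds falling between control-based bounds plus 3 SD, cut at about 20% in these data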
Target sequence (O14672 214-748 limits assumed): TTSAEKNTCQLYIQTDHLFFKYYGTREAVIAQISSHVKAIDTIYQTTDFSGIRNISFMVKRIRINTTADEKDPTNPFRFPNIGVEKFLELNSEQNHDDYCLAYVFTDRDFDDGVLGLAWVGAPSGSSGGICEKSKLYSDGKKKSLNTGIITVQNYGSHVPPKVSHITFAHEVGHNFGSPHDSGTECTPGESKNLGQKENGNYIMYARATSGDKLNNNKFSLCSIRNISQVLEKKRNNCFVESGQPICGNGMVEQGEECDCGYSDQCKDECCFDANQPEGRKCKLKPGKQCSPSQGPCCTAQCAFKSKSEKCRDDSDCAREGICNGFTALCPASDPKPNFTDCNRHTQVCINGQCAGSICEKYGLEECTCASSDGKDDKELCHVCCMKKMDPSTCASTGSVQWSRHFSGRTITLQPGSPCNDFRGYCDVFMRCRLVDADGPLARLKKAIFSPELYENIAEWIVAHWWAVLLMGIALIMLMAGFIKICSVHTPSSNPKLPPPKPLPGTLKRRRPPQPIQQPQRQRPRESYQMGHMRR
ADAM10 counter: inhibits human ADAM10 in ADAM17 exosite counter-screen; inhibition, % at 6.95 µM; AID 743256; shares compounds with ADAM17 inh; 2,900 compounds, 47% hits; recombinant ADAM10, EDANS/DABCYL FRET peptide cleavage, 3 h;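 active means mean inhibition over the triplicate runs exceeds the activity threshold set in the earlier primary screen, cut at about 20% in these data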
ADAM17 confirm: confirmation of inhibitors of human ADAM17; shares compounds with ADAM17 inh; recombinant ADAM17, EDANS/DABCYL QFRET peptide cleavage; inhibition, % at 6.95 µM; 2,900 compounds, 65% hits;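 active means mean inhibition across replicates above the hit cutoff set in the primary screen, cut at about 8.5% in these data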
Each line names hits and unclear results; the compound was inactive in the other large screens (follow-up assays come after a bar, where shown); ! = not active in a repeat. Rows were chosen to be rich in hits. Some 3.4% of all compounds tested hit in one or more screens of this group.

COc1ccc(OC)c(NC(=O)NCCc2cccc(Cl)c2)c1	none
COc1ccc2nc(SCC(N)=O)cc(C)c2c1	none
Cc1n[nH]c(=O)c2c(NC(=O)CSc3nc4ccccc4c(=O)n3CCCOC(C)C)oc(C)c12	none
CCOC(=O)[C@]12CCC=C1N(Cc1cccc3ccccc13)C(=O)[C@H](CC(=O)NCc1cccs1)C2	ADAM17 inh 11 | ADAM10 counter 20 | ADAM17 confirm 12
CCN(CC)c1ccc(NC(=O)c2cc3c(C)nn(-c4ccccc4)c3s2)cc1	ADAM17 inh 13 | ADAM10 counter inactive | ADAM17 confirm 10
COC(=O)[C@@]1(Cc2ccc(F)cc2)[C@H]2c3cc(C(=O)N(C)C)n(Cc4ccccc4)c3C[C@H]2CN1C(=O)c1ccccc1	ADAM17 inh 9.4 | ADAM10 counter inactive | ADAM17 confirm inactive
COc1ccc(OCC(=O)Nc2c(C)ccc3nsnc23)cc1	none
COc1ccc(CC(=O)NC(=S)Nc2ccc(S(=O)(=O)NC(C)(C)C)cc2)cc1	ADAM17 inh 9.9 | ADAM10 counter 32 | ADAM17 confirm 15
Cc1cccn2c(=O)c3cc(C(=O)NC4CCCC4)c(=N)n(C4CCCC4)c3nc12	none
O=[N+]([O-])c1ccc(NC(=S)NCc2ccncc2)cc1	none
COc1cccc(C#Cc2ccc3c(c2)O[C@H](CN(C)S(=O)(=O)c2ccccc2F)[C@H](C)CN([C@H](C)CO)S3(=O)=O)c1	ADAM17 inh 11 | ADAM10 counter inactive | ADAM17 confirm inactive
Nn1c(COc2cccc(Br)c2)nnc1SCC(=O)N1CCc2ccccc2C1	ADAM17 inh 12 | ADAM10 counter inactive | ADAM17 confirm inactive
COc1ccc(Nc2ccc([N+](=O)[O-])cn2)cc1	ADAM17 inh 10 | ADAM10 counter inactive | ADAM17 confirm inactive
CCCCc1cc(=O)oc2cc(C)cc(OCC(=O)N3CCC(C(=O)O)(c4ccccc4)CC3)c12	none
Cc1ccc(S(=O)(=O)N2CCC(C(=O)Nc3ccc(S(=O)(=O)N4CCCC4)cc3)CC2)cc1	ADAM17 inh 13 | ADAM10 counter 21 | ADAM17 confirm 11
CCn1nc(NC(C)=O)c2cc3cccc(C)c3nc21	none
Cc1[nH]c(=S)c(C#N)c2c1CCCC2	none
O=C(/C=C(\Nc1cccc(Cl)c1)c1ccccc1)c1ccccc1	none
CCOc1ccc(CN(C)Cc2cc(=O)oc3c(C)c(C)ccc23)cc1OC	ADAM17 inh 9.4 | ADAM10 counter inactive | ADAM17 confirm inactive
COc1ccc(S(=O)(=O)N2CCCc3nc(C)c(C)cc32)cc1	none
C[N+](C)(C)c1ccc(/C=N/Nc2nc(Cl)c(C#N)c(Cl)c2Cl)cc1	none
CCNC(=O)C1(C)CCN(C(=O)c2cc(OC)c(OC)c(OC)c2)C1 (stereo unspecified)	none
CC(=O)NC(c1ccc(N(C)C)cc1)c1cc(Cl)c2cccnc2c1O (stereo unspecified)	none
Cc1cc(CSc2ccc(Cl)cc2)ccc1N	ADAM17 inh 9.7 | ADAM10 counter 21 | ADAM17 confirm inactive
O=C(Nc1ccccc1)Nc1ccccc1	none
CCOc1c(OC(C)=O)ccc(/C=C/c2ccc3cccc(OC)c3n2)c1[N+](=O)[O-]	ADAM17 inh 9.0 | ADAM10 counter 24 | ADAM17 confirm 16
O=C(NCc1ccco1)C(=O)NN=Cc1ccccc1O	none
COC(=O)c1c(-c2cccc3ccccc23)csc1NC(=O)Cc1ccc(OC)c(OC)c1	ADAM17 inh 10 | ADAM10 counter inactive | ADAM17 confirm 10
COC(=O)[C@]12C[C@H](CC(=O)NCC34CC5CC(CC(C5)C3)C4)C(=O)N(Cc3ccccc3)C1=C[C@H](C(C)C)O[C@@H]2C1CC1	none
Nc1ncnc2c1ncn2[C@@H]1O[C@H](CNCc2ccc(-c3cc(C(F)(F)F)ccc3Cl)o2)[C@@H](O)[C@H]1O	ADAM17 inh 10 | ADAM10 counter inactive | ADAM17 confirm inactive
O=S1(=O)CCN(C2CCCCCC2)CC1	none
Cc1ccc(SCCC(=O)Nc2ccc(Br)c(C)c2)cc1	ADAM17 inh 12 | ADAM10 counter 31 | ADAM17 confirm 17
O=C(Oc1ccccc1-c1nnco1)c1ccc(Cl)cc1	ADAM17 inh 9.7 | ADAM10 counter inactive | ADAM17 confirm inactive
C(=C\c1ccccc1)/CN1CCN(C(c2cccc3ccccc23)c2nnnn2Cc2ccccc2)CC1 (stereo unspecified)	ADAM17 inh 12 | ADAM10 counter 23 | ADAM17 confirm 9.6
CC1Sc2ccc(S(=O)(=O)CCC(=O)Nc3ccccc3Cl)cc2NC1=O (stereo unspecified)	ADAM17 inh 9.3 | ADAM10 counter inactive | ADAM17 confirm inactive
Nc1[nH]c(C(=O)c2ccccc2)c(-c2ccc(Cl)c(Cl)c2)c1C(=O)NCCc1c[nH]c2ccccc12	none
Cc1ccc(-c2cc(C(=O)NN=Cc3ccc(-c4ccccc4)cc3)[nH]n2)cc1C	none
CC1CCCCN1Cc1c(O)ccc2c(=O)c(-c3ccc(Br)cc3)coc12 (stereo unspecified)	none
Cc1ccc(NC(=O)CNC(=O)CC23CC4CC(CC(C4)C2)C3)c(O)c1	ADAM17 inh 16 | ADAM10 counter inactive | ADAM17 confirm inactive
CCc1cc2c(nc1CC)CCCN2S(=O)(=O)c1ccc(OC)cc1	ADAM17 inh 11 | ADAM10 counter inactive | ADAM17 confirm inactive
N#CCOc1ccccc1CNC[C@H]1O[C@@H](n2cnc(C(N)=O)n2)[C@H](O)[C@@H]1O	ADAM17 inh 9.7 | ADAM10 counter inactive | ADAM17 confirm inactive
Cc1ccccc1S(=O)(=O)N1[C@@H](c2ccc(Br)cc2)C(C(=O)O)=CC[C@H]1c1ccc(Cl)cc1	ADAM17 inh 9.3 | ADAM10 counter inactive | ADAM17 confirm 8.7
Cc1cc(OC(C)C(=O)N(Cc2cccs2)C2CCS(=O)(=O)C2)ccc1Cl (stereo unspecified)	none

From PubChem BioAssay
